Bioassay records deposited in PubChem by several laboratories.
Keap1 Nrf2 FP = Keap1-Nrf2 protein-protein interaction inhibitors, primary screen, biochemical, fluorescence polarization, single point; AID 504523, 2011; 340,000 compounds, 0.15% hits; Keap1 Kelch-Nrf2 peptide fluorescence polarization, 1536-well; inhibition, % at 9.4 µM; Kelch-like ECH-associated protein 1 (Homo sapiens), Q14145; in the data active means inhibition above about 12%;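 further: human Keap1 Kelch domain with fluorescein labeled Nrf2 9mer peptide probe; 0% = neutral control wells and 100% = peptide positive control; higher means more block of Keap1 binding to Nrf2 peptide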
C-LANA FP = inhibitors of KSHV C-LANA binding to DNA, primary screen, biochemical, fluorescence polarization, FAM-LBS DNA, MBP-C-LANA, single point | 340,000 compounds, 0.078% hits | inhibition, % at 9 µM | AID 504423, 2011;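 active means highest replicate inhibition at or above 60% at 9 µM, even if other replicates fall short; inactive means all replicates below 60% inhibition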;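 further: 0% = neutral control wells and 100% = 4 µM acridine orange control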
EBV gp42 block = Epstein-Barr virus gp42 inhibitors, primary screen, biochemical, uHTS, fluorescence polarization; 220,000 compounds, 0.42% hits; Fluorescence polarization binding assay, mP read-out; AID 1085, 2008; inhibition, % (tested at 21.74 µM); in the data active means inhibition above about 50%
eLon inh = inhibitors of E. coli Lon protease, primary screen, biochemical, fluorescence polarization. P0A9M0. purified E. coli Lon protease. inhibition, % at 7.94 µM. 360,000 compounds, 0.42% hits; in the data active means inhibition above about 13%, passing the limit was not always enough;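 further: 0% = enzyme with probe and DMSO and 100% = no enzyme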
GLD-1 TGE inh = GLD-1/TGE RNA complex disruptors, primary screen, biochemical, fluorescence polarization; Female germline-specific tumor suppressor gld-1 (Caenorhabditis elegans), Q17339; purified GLD-1 + fluorescein TGE RNA; inhibition, % at 5.96 µM; 320,000 compounds, 0.44% hits; AID 2280, 2010;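 active means percent inhibition above a per-plate cutoff, the plate mean of test compounds plus 3 SD, cut at about 30% in these data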;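 further: 0% = DMSO wells with GLD-1 and probe and 100% = wells lacking GLD-1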
LANA-H2B inh = blockers of LANA interaction with H2A/H2B – biochemical, FP readout, HTS, primary screen; Protein LANA1 (Human herpesvirus 8 type P (isolate GK18)), Q9QR71; cell-free LANA-H2A/H2B peptide, fluorescence polarization; inhibition, % (no concentration beside the values); 320,000 compounds, 0.6% hits; AID 2629, 2010; in the data active means inhibition mostly above about 10%, no sharp cut-off; inactive means mostly below about 6.7%
The depositor's hits bear a star; ! = not active in a repeat. Shown are actives, neighbours in structure and some others; about 1.5% of the full set was active somewhere.

How did O=C(CSc1nncs1)Nc1cccc2ccccc12 do in these assays?
Keap1 Nrf2 FP: -1; C-LANA FP: -1; eLon inh: -12

How did CC(C)CCN1C(=O)c2ccccc2C1c1nnnn1-c1ccc2c(c1)OCCO2 (stereo unspecified) do in these assays?
eLon inh: -2

How did CN1CCN(c2ncnc3c2ncn3[C@H]2CN(Cc3ccc(Cl)cc3)C[C@@H](CO)O2)CC1 do in these assays?
eLon inh: -23

Results for COc1ccc(CC(=O)N/N=C/c2ccc(-c3cccc(C(=O)O)c3)o2)cc1OC ?
Keap1 Nrf2 FP: -1; C-LANA FP: 4; EBV gp42 block: -4; eLon inh: -13; GLD-1 TGE inh: -1; LANA-H2B inh: 8.8*

What do the screens show for `COc1ccc(NC(=O)CN(C)C(=O)c2ccccc2SCC(=O)N2CCCC2)cc1`?
Keap1 Nrf2 FP: -4; C-LANA FP: 1; eLon inh: -4; GLD-1 TGE inh: -1; LANA-H2B inh: 19*

What do the screens show for `CN(C)CCN(C)C1CN(Cc2ccc(F)cc2)S(=O)(=O)C1` (stereo unspecified)?
eLon inh: 9

How did CC(C)=CCc1c(O)ccc2c1OC(c1ccc(O)c(O)c1)CC2=O (stereo unspecified) do in these assays?
Keap1 Nrf2 FP: 0; C-LANA FP: 0; EBV gp42 block: -7; eLon inh: -12; GLD-1 TGE inh: 10; LANA-H2B inh: -3

Results for Nc1[nH]c(C(=O)c2ccccc2)c(-c2ccc(Cl)cc2Cl)c1C(=O)NCCc1c[nH]c2ccccc12 ?
eLon inh: -4

Results for O=c1cc(CSc2nnc3ccccn23)c2c(ccc3ccccc32)o1 ?
Keap1 Nrf2 FP: 4; C-LANA FP: 1; EBV gp42 block: -3; eLon inh: -11; GLD-1 TGE inh: 66*; LANA-H2B inh: 4

What do the screens show for `NC(=O)C1CCN(c2nc(-c3cccc(N)c3)cs2)CC1`?
Keap1 Nrf2 FP: -1; C-LANA FP: 1; eLon inh: 0; GLD-1 TGE inh: 4; LANA-H2B inh: 6

How did O=C(O)CN1C(=O)/C(=C\c2cc(Br)ccc2OCc2ccc([N+](=O)[O-])cc2)SC1=S do in these assays?
Keap1 Nrf2 FP: 1; C-LANA FP: 78*; eLon inh: -12; GLD-1 TGE inh: -1; LANA-H2B inh: -1

How did C[C@]1(O)CC(=O)C=C[C@H]1Nc1ccccc1 do in these assays?
Keap1 Nrf2 FP: -6; C-LANA FP: 0; eLon inh: 2

What do the screens show for `CCCC(=O)O[C@]1(C(=O)COC(C)=O)CC[C@H]2[C@@H]3C[C@H](F)C4=CC(=O)C=C[C@]4(C)[C@@]3(F)[C@@H](O)C[C@@]21C`?
Keap1 Nrf2 FP: -8; C-LANA FP: -1; EBV gp42 block: -2; eLon inh: 8; GLD-1 TGE inh: 2; LANA-H2B inh: 22*!

Results for CCCn1c(SCCc2ccccc2)nc2c1c(=O)[nH]c(=O)n2C ?
Keap1 Nrf2 FP: 0; C-LANA FP: -1; EBV gp42 block: 115*; eLon inh: -11; GLD-1 TGE inh: 4; LANA-H2B inh: -3

What do the screens show for `Cc1ccccc1-n1c(SCC(=O)c2cc(C)n(C)c2C)nnc1-c1cccnc1`?
Keap1 Nrf2 FP: 0; C-LANA FP: 1; EBV gp42 block: 0; eLon inh: 1; GLD-1 TGE inh: 5; LANA-H2B inh: 2

What do the screens show for `Cc1ccc(N2C(=O)c3cccc4c([N+](=O)[O-])ccc(c34)C2=O)c2cccnc12`?
Keap1 Nrf2 FP: 1; C-LANA FP: 1; EBV gp42 block: 9; eLon inh: 9; GLD-1 TGE inh: 13; LANA-H2B inh: 4

What do the screens show for `N#C/C(=C\c1sc(N2CCOCC2)nc1-c1ccccc1)C(=O)Nc1cccc2ccccc12`?
EBV gp42 block: 137*

Results for O=C(c1nc2ccc(Cl)cn2c1CN1CCCC1)N1CCc2ccccc2C1 ?
Keap1 Nrf2 FP: 6; C-LANA FP: 10; eLon inh: 2; GLD-1 TGE inh: 37*; LANA-H2B inh: 9
